From PubChem
SARS PLpro yeast-1: SARS-CoV PLP inhibition in yeast. S. cerevisiae expressing SARS-CoV PLpro, growth rescue. Potency, µM (top dose mostly 32.9 µM), inactives show at the highest dose activity, positive = growth rescue, usual class: activators. actives 0.19% (n = 330,000); note: potency is the fitted concentration of half-maximal effect; 0% is about no effect; nearly all actives have a fitted effect of over 55% in size
NS1 inh: inhibitors of influenza NS1 protein function. Potency, µM (series often up to 46.1 µM), for the others: at the top dose activity, positive = more growth. actives 0.4% (n = 270,000). AID 2326; note: potency is the fitted concentration of half-maximal effect; actives are rising curves; nearly all actives have a fitted effect of over 50% in size
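Recovery from NS1-induced slow growth read by OD600 in budding yeast switched to galactose assay medium (pH 6.0, -URA) at 1:100 dilution. Compound 23 nl per well; the matching strain lacking NS1 serves as control.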
AMA1 RON2 block: disrupts binding of P. falciparum AMA1 to RON2 | actives 0.2% (n = 360,000) | AlphaScreen AMA1-biotinylated RON2 peptide binding | Potency, µM (doses to about 58.2 µM), inactives show at the top dose activity change, negative = inhibition, usual class: inhibitors; active = well fitted inhibition curve with a large enough effect; inconclusive = small, poorly fitted or top-dose-only effect; inactive = no such curve, though single readings can be large or run the other way;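 note: potency is the fitted concentration of half-maximal effect; 0% = vehicle wells and -100% = peptide control; nearly all actives have a fitted effect of over 45% in size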
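AMA1 (3D7) with his tag at 25 nM final met compounds first, then biotinylated RON2 peptide at 25 nM; detection used donor plus acceptor beads, 10 µg/mL apiece, read by AlphaScreen after 30 min at room temperature.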
SARS PLpro yeast-2: Inhibits SARS-CoV PLP in yeast, hit validation | shares compounds with SARS PLpro yeast-1 | AID 652038 | calls only | actives 19% (n = 1,000) | yeast expressing SARS-CoV PLpro, growth phenotype rescue; call rule not given here
The depositor's hits bear a star; i = inactive; ? = inconclusive; · = no result given; + = active, no number; ! = a repeat was not active; [ ] = another dose, or the depositor's remark. Sampled rows, rich in hits. Any-hit rate of the full collection: about 0.65%. Unless noted, calls come from the whole dose curve.

SMILES	SARS PLpro yeast-1	NS1 inh	AMA1 RON2 block	SARS PLpro yeast-2
COc1ccccc1-n1cnnc1SCC(=O)NCC1CCCO1 (configuration not stated)	2.3%	·	1.2%	·
CC(C)Oc1ccc(Cn2c(-c3ccco3)n[nH]c2=S)cc1	22.4µM*	9.3%	47.9%	i
CN(CCNC(=O)Cn1c(=O)sc2ccccc21)Cc1ccccc1	?	2.3%	-1.4%	i
COc1ccccc1CCN=C(N)NS(=O)(=O)c1ccc(C)c(C)c1	-4.4%	-2.8%	-6.2%	·
C[C@@H]1O[C@@H](O[C@H]2C[C@@H](O)[C@]3(CO)[C@H]4[C@H](O)C[C@]5(C)[C@@H](C6COC(=O)C6)CC[C@]5(O)[C@@H]4CC[C@]3(O)C2)[C@H](O)[C@H](O)[C@H]1O (some centres not stated)	?	6.3%	-0.2%	i
CC(OC(=O)c1cccc(-n2cnnn2)c1)C(=O)c1ccccc1 (configuration not stated)	?	·	14.3%	i
COc1ccc2c3n([n+]([O-])c2c1)CCN=C3c1ccc(Cl)cc1	?	·	15.8%	i
N[C@@H](Cc1ccccc1)C(=O)N1CCC(C(=O)N[C@@H](CCC(=O)O)C(=O)O)CC1	1.8%	7.8%	36.9%	·
Cc1cccc2cc(COC(=O)c3cccs3)c(=O)[nH]c12	3.16µM*	-8.1%	0.4%	i
C/C(=N\NC(=O)c1nnn(-c2nonc2N)c1CSc1ccccc1)c1ccc2c(c1)OCO2	1.1%	15.2%	-4.1%	·
O=C(NCc1ccccc1)C(c1ccccc1F)N(C(=O)c1csnn1)C1CCCC1 (configuration not stated)	-1.1%	4.9%	-6.7%	·
CCN(c1cccc(C)c1)S(=O)(=O)c1cccc(C(=O)O)c1	?	7.3%	3.9%	i
Cc1cc([N+](=O)[O-])nn1CC(=O)N1CCCc2ccccc21	15.8µM*	15.5%	-10.5%	i
Cc1cccc(-c2noc(CN(C(=O)c3c(-c4ccccc4Cl)noc3C)C(C)C)n2)c1	-8.3%	-45.1%	-0.7%	·
CN(CCc1ccccc1)C(=O)CCc1nnc(Cc2ccc3c(c2)OCO3)o1	-1.4%	6.0%	-0.8%	·
C=CCN1C(=O)c2ccc(C(=O)N3CCN(S(=O)(=O)c4cc(C)ccc4C)CC3)cc2C1=O	-2.9%	·	-11.8%	·
Cc1ccc(S(=O)(=O)NCCC(=O)NCc2ccc3c(c2)OCO3)cc1C	15.8µM*	-8.7%	14.5%	i
COc1ccc(/C=N/NC(=O)c2ccc(C)cc2)cc1CN1CCN(c2ccc(F)cc2)CC1	7.6%	2.8%	-1.4%	·
COc1ccc(C)cc1NC(=O)c1cc2ccccc2cc1OCC(=O)NCc1ccco1	3.55µM*	?	-8.8%	+
Cc1ccc2cc(CCNC(=O)C(C)C)c(=O)[nH]c2c1	1.4%	-0.8%	-3.4%	·
O=[N+]([O-])c1ccc(/C=N/NC(=S)Nc2ccccc2)o1	-94.1%	-9.0%	24.7%	·
O=C(COc1ccc(Br)cc1)N1CCNC1=O	-1.3%	-10.2%	-4.2%	·
COc1cc(-c2nnc3n2CCCCC3)cc(OC)c1OC	4.0%	0.6%	-1.1%	·
CCc1cc2c(-c3ccccc3)cc(=O)oc2cc1OCC(C)=O	-0.1%	-55.2%	33.6%	·
N#C/C(=C/c1ccc(N2CCCCC2)o1)C(=O)Nc1ccc(Cl)cc1	4.6%	-5.2%	-4.7%	·
SMILES	SARS PLpro yeast-1	NS1 inh	AMA1 RON2 block	SARS PLpro yeast-2
C(=N\Nc1nncc2ccccc12)/c1ccccn1	12.6µM*	-125.5%	96.6%	i
CCOC(=O)N1CCC(NC(=O)Cc2ccccc2)CC1	-8.5%	1.5%	-20.8%	·
O=C(N/N=C/c1c(O)n(-c2ccc(Cl)cn2)c(=O)c2ccccc12)c1ccncc1	12.6µM*	8.4%	21.1%	i
CC(C)CC(N)c1csc(Nc2ccc(C(=O)NCCCO)cn2)n1 (configuration not stated)	·	·	51.0%	·
CN1CCN(C(=O)c2ccc(S(=O)(=O)c3ccc(Br)cc3)cc2)CC1	11.2µM*	-16.2%	1.8%	i
CC(=NC(C)C)C1=C(O)CCC1=O	?	?	-0.3%	i
COc1ccc(OC)c(NC(=O)CCNS(=O)(=O)c2cc(Br)cnc2N)c1	4.3%	6.4%	-1.9%	·
CCCSc1ccc([C@H]2N[C@@](CC(C)C)(C(=O)OC)[C@H]3C(=O)N(CC)C(=O)[C@@H]23)cc1	-5.8%	·	5.6%	·
C/C(=N\NC(=S)NC1CCCCC1)c1ccccc1	7.94µM*	25.7%	3.3%[11.6 µM]	+
C=CC[C@@H](CC(=O)N[C@H](CO)Cc1ccccc1)C(=O)N[C@H](COC(=O)[C@@H](CC=C)Cc1ccc(F)cc1)Cc1c[nH]c2ccccc12	-0.2%	·	-15.6%	·
O=C(N/N=C/c1cc2c3c(c1O)CCCN3CCC2)c1ccccc1O	2.82µM*	25.5%	?	?
COc1ccc(N(CC(=O)NCCSCc2ccccc2C)S(=O)(=O)c2ccccc2)cc1	?	7.4%	-16.5%	·
COC(=O)C(NC(=O)CNS(=O)(=O)c1ccc(Br)cc1)c1ccccc1 (configuration not stated)	2.6%	·	-1.1%	·
Cc1cc2cc(CCNC(=O)c3ccc(C)c([N+](=O)[O-])c3)c(=O)[nH]c2cc1C	3.0%	25.7%	31.4%	·
COc1cccc(CN(CCC(=O)O)Cc2cccc(OC)c2)c1	·	·	12.6%	·
CCOC(=O)C1Nc2ccc(Br)cc2C2C=CCC12 (configuration not stated)	-4.3%	12.5%	-20.3%	·
CC(=O)NCCc1cc2ccc(C)cc2[nH]c1=O	?	0.2%	7.5%	i
NC(=NCCc1ccccc1)NS(=O)(=O)c1ccc(F)cc1	?	-2.5%	31.2%	i
Cn1cccc1/C=N/NC(N)=S	10µM*	-0.4%	73.6%	+
Cc1c(Cl)c([N+](=O)[O-])nn1CC(=O)N1CCCc2ccccc21	5.7%	15.3%	-1.6%	·
CNC[C@@H]1Oc2ccc(NC(=O)Nc3c(C)noc3C)cc2CC(=O)N([C@H](C)CO)C[C@H]1C	11.2µM*	·	-4.3%	i
COC(=O)N1CCCCC1c1cc(C(=O)NCc2ccccc2)no1 (configuration not stated)	·	·	14.3%	·
CCc1cc(=O)oc2cc(C)cc(OC(C)C(=O)NCCCn3ccnc3)c12 (configuration not stated)	3.6%	-13.0%	-1.9%	·
COc1ccc(C(=O)Nc2cccc3c2CCCC3)c(OC)c1	·	·	-4.7%	·
Brc1cccc(C2Nc3cccc4cccc(c34)N2)c1	-2.4%	2.6%	-2.2%	·
SMILES	SARS PLpro yeast-1	NS1 inh	AMA1 RON2 block	SARS PLpro yeast-2
Nc1nonc1C(=O)N/N=C/c1cc(Br)ccc1O	?	-0.1%	-8.5%	+
CCCc1cc(=O)n(-c2nc3ccccc3s2)[nH]1	-0.6%	1.9%	119.2%	·
Cc1ccc(C(=O)N2CCC3CC2c2cc(-c4ccc5c(c4)OCO5)ccc23)cc1 (configuration not stated)	·	·	-15.9%	·
O=S(=O)(c1ccccc1)c1nc(-c2ccco2)oc1NCCCN1CCOCC1	17.0%	7.1%	3.4%	·
Cc1ccccc1N(C(=O)c1csnn1)C(C(=O)NC1CCCC1)c1ccncc1 (configuration not stated)	2.5%	4.1%	-4.6%	·
O=C(c1ccco1)N1CCN(C(=O)c2cc(-c3ccncc3)nc3ccc(Br)cc23)CC1	·	-64.1%	4.2%	·
CC(=O)Nc1nc(-c2ccc3c(c2)CCN3S(C)(=O)=O)cs1	-0.1%	4.5%	-3.8%	·
COc1ccccc1NC(c1cccnc1)c1ccc2cccnc2c1O (configuration not stated)	4.47µM*	-12.4%	-50.5%	?
